ALDH1A1 inh: qHTS Assay for Inhibitors of Aldehyde Dehydrogenase 1 (ALDH1A1); Aldehyde dehydrogenase 1A1 (Homo sapiens), P00352; Purified ALDH1A1, NADH fluorescence, propionaldehyde substrate; Potency, µM (doses to about 75.3 µM), without a hit: top-dose activity, negative = inhibition, usual class: inhibitors; actives 7.3% (n = 220,000); AID 1030, 2008; active = well fitted inhibition curve with a large enough effect, not every such curve was filed as active; inconclusive = small, poorly fitted or top-dose-only effect, or another doubt; inactive = no such curve, though single readings can be large or run the other way;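 note: potency is the fitted concentration of half-maximal effect; plate controls were no enzyme wells and a reference inhibitor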
IMPase Li cell: qHTS Assay for Identifying the Cell-Membrane Permeable IMPase Inhibitors: Potentiation with Lithium; CHO-M1 cells, IP1 TR-FRET (IP-One), carbachol + lithium; Potency, µM (doses to about 59.4 µM), inactives show at the highest dose activity, negative = IMPase inhibition, most hits filed as inhibitors; actives 0.35% (n = 210,000);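 note: IP1 builds up when IMPase is blocked and the TR-FRET signal falls; potency is the fitted concentration of half-maximal effect; plate controls were basal vehicle for no effect and high inhibitor control for full effect; nearly all actives have a fitted effect of over 50% in size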
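CHO-M1, 2000 cells/well, 16–30 h culture; cpd + low Li+, 30 min 37C; lysis with d2-IP1/Eu-anti-IP1 Ab, 10 min RT; TR-FRET 665/620 ratio and 620 channel; AC50 via Hill.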
IMPase cell inh: qHTS Assay for Identifying the Cell-Membrane Permeable IMPase Inhibitors; Inositol monophosphatase 1 (Rattus norvegicus), P97697; CHO-M1 cells, IP1 accumulation, HTRF TR-FRET ratio; inhibition (IP1 accumulation), % at 46.1 µM; 120,000 tested, under 10 active; AID 901, 2007; active = well fitted curve in the direction sought with a large enough effect in the signal ratio, not every such curve was filed as active; inconclusive = small, poorly fitted or top-dose-only effect, or a change in a side signal; inactive = no such curve, though single readings can be large or run the other way; the % refers to the signal ratio;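 note: cells stimulated with carbachol in lithium chloride buffer; plate controls were DMSO basal wells for no effect and reference inhibitor wells for full effect; higher means more IMPase inhibition seen as more IP1 and lower FRET ratio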
Target sequence (P97697 whole entry, looked up): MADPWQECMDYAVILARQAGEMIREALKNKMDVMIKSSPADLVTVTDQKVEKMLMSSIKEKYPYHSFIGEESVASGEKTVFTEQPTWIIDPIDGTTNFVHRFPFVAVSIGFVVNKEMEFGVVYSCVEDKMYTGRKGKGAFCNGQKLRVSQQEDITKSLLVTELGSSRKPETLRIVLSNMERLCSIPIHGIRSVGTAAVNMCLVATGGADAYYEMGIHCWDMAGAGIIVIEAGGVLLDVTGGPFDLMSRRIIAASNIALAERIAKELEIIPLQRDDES
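CHO-M1, 2000 cells/well, cultured 16–30 h; cpd up to 46 uM; carbachol (50 uM solution, stimulation buffer w/ 50 mM LiCl, pH 7.4), 30 min 37C; IP-One TR-FRET, 10 min RT; Ex 320/Em 665, 620; Hill-fit AC50.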
HttQ103 aggreg: qHTS Multiplex Assay to Identify Dual Action Probes in a Cell Model of Huntington: Aggregate Formation (GFP). actives 1.1% (n = 220,000). Potency, µM (highest dose often 46.1 µM), for inactives: top-dose activity change, negative = inhibition, actives largely listed as inhibitors. AID 1688, 2009. PC12 HttQ103-GFP aggregates, Acumen cytometry, 40 h; note: potency is the fitted concentration of half-maximal effect; % is set by controls: 0 for no effect and ±100 for the full control effect; nearly all actives have a fitted effect of over 60% in size
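PC12 cells with ecdysone-inducible HTT exon1 Q103-GFP, induced by 100 nM tebufenozide, given compounds in a concentration series. GFP aggregates (1–25 um, 6 SD above background) counted in lysates by laser-scanning cytometry, 488 nm excitation.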
HTT cytoprotect: qHTS Multiplex Assay to Identify Dual Action Probes in a Cell Model of Huntington: Cytoprotection (ATP); Potency, µM (series often up to 56.4 µM), for the others: cytoprotection (ATP increase), hits mostly activators; PC12 HTT-Q103 induced, cytoprotection, ATP luminescence, 40 h; actives 0.14% (n = 230,000); note: potency is the fitted concentration of half-maximal effect; % of control where 0% means no effect; nearly all actives have a fitted effect of over 45% in size
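PC12 cells stably carrying ecdysone-inducible Htt exon 1 (Q103)–GFP were induced with 100 nM tebufenozide (final) alongside library compounds in a dose series. Cytoprotection was scored as retained ATP by ATPlite luminescence.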
HPGD inh: qHTS Assay for Inhibitors of HPGD (15-Hydroxyprostaglandin Dehydrogenase); 15-hydroxyprostaglandin dehydrogenase [NAD(+)] (Homo sapiens), P15428; purified HPGD, NADH fluorescence kinetic, PGE2 substrate; Potency, µM, for the others: at the highest dose activity change, negative = inhibition, most hits filed as inhibitors; actives 4.3% (n = 150,000); AID 894, 2007; active = well fitted inhibition curve with a large enough effect, not every such curve was filed as active; inconclusive = small, poorly fitted or top-dose-only effect, or another doubt; inactive = no such curve, though single readings can be large or run the other way; note: potency is the fitted concentration of half-maximal effect; % is set by controls: 0 for no effect and ±100 for the full control effect
Target sequence (P15428 whole entry, looked up): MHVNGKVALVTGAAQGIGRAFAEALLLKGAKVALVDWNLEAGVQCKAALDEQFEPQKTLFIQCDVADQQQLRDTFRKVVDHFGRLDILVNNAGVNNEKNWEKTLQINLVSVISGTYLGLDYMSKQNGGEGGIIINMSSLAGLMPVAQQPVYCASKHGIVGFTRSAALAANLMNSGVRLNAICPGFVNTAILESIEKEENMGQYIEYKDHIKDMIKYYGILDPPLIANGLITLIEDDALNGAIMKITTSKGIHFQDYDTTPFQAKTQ
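20 nM HPGD preincubated 15 min at room temperature with compound in 50 mM Tris-HCl pH 8, 0.01% Tween 20. Started with 1 mM NAD+ and 30 uM prostaglandin E2; NADH fluorescence (360/450 nm) read 5 times over 30-s intervals, last minus first.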
The depositor's hits bear a star; [ ] = dose if it differs, or a comment. The list is not random: actives were taken first. Their share in the collection is about 9.4%. Unless noted, calls come from the whole dose curve; as a rule, active = well fitted curve in the direction sought with a large enough effect; inconclusive = small, poorly fitted or top-dose-only effect, or another doubt; inactive = no such curve, though single readings can be large; an effect the other way counts as inactive or inconclusive.

How did Nc1ccc(C(=O)c2cccs2)cc1 do in these assays?
ALDH1A1 inh: -1%; IMPase Li cell: -5%; HttQ103 aggreg: inconclusive; HPGD inh: 22µM*

How did CCCN1C(=O)c2ccc(C(=O)NCc3ccco3)cc2C1=O do in these assays?
ALDH1A1 inh: 6.3µM*; IMPase Li cell: 21%[38.3 µM]; IMPase cell inh: -4; HttQ103 aggreg: -15%; HTT cytoprotect: -15%[0.074 µM]; HPGD inh: -9%

Results for O=C(CCc1ccc(O)cc1)c1c(O)cc(O)cc1O ?
ALDH1A1 inh: -13%; IMPase Li cell: 17%; IMPase cell inh: 0; HttQ103 aggreg: -5%[9.22 µM]; HTT cytoprotect: -15%[1.9 µM]; HPGD inh: 35µM*

How did CCCCCCNc1nc(-c2ccc(OC)cc2)c(CCC(=O)O)s1 do in these assays?
ALDH1A1 inh: 22µM*; IMPase Li cell: -2%; IMPase cell inh: -3; HttQ103 aggreg: -7%; HTT cytoprotect: 5%[10 µM]; HPGD inh: inconclusive

How did CCN1C(=O)[C@H]2[C@H]3[C@H](O)[C@H](O)C/C(=N/O[C@@H](C)CN4CCCc5nc(C)c(C)cc54)[C@@H]3CC[C@@H]2C1=O do in these assays?
ALDH1A1 inh: -6%[13.5 µM]; HTT cytoprotect: 15%[10 µM]

Results for c1cn(-c2ccnc(-c3ccc4c(c3)OCO4)n2)cn1 ?
ALDH1A1 inh: inconclusive; IMPase Li cell: 3%; HTT cytoprotect: -41%

How did COc1ccc(-c2cc(C(F)(F)F)nc(SCC(=O)NC(C)c3ccccc3)n2)cc1 (centres undefined) do in these assays?
IMPase cell inh: 3

Results for CNC(=O)c1c(NC(=O)C(C)C)sc2c1CCC2 ?
HttQ103 aggreg: 12%[9.22 µM]; HTT cytoprotect: 3%[10 µM]

Results for CCC1CCCCN1C(=O)CSc1nc(N)cc(N)n1 (centres undefined) ?
ALDH1A1 inh: 8.9µM*; IMPase Li cell: 0%; HttQ103 aggreg: -10%[9.22 µM]; HTT cytoprotect: -4%[10 µM]

How did CN(C)c1ccc(-c2nc(NCc3cccnc3)c3ccccc3n2)cc1 do in these assays?
ALDH1A1 inh: inconclusive; IMPase Li cell: inconclusive; HTT cytoprotect: -108%; HPGD inh: inconclusive

Results for CCOc1ccc(N2C(=O)CC(N(Cc3ccco3)C(C)=O)C2=O)cc1 (centres undefined) ?
ALDH1A1 inh: 20µM*; IMPase Li cell: 0%; HttQ103 aggreg: -5%[9.22 µM]; HTT cytoprotect: -4%[10 µM]

How did CCn1c(O)c(N=NC(=O)CNc2cccc(C)c2)c2ccccc21 do in these assays?
ALDH1A1 inh: 28µM*; IMPase Li cell: 7%; HttQ103 aggreg: inconclusive; HTT cytoprotect: -17%[10 µM]; HPGD inh: -11%

Results for COc1ccc(Cl)cc1NS(=O)(=O)c1c(C)nc2scc(C)n2c1=O ?
IMPase cell inh: -1

What do the screens show for `O=C(Nc1nccs1)c1csc2c1CCCC2`?
ALDH1A1 inh: inconclusive; IMPase Li cell: -10%; HttQ103 aggreg: -18%; HTT cytoprotect: -15%[10 µM]; HPGD inh: 25µM*

Source: PubChem BioAssay (National Center for Advancing Translational Sciences (NCATS))
